{
  "source": "PubChem BioAssay (NCATS)",
  "note": "Inconclusive results are not listed. Values without a mark were called inactive. The source made the active and inactive calls. The call rests on the fitted dose curve; in most records, active means well fitted inhibition curve with a large enough effect; inconclusive means small, poorly fitted or top-dose-only effect; inactive means flat fitted curve, though single readings scatter. On the % scale 0 is the no-effect control and ±100 the full control effect; potency means the concentration at half of the fitted maximal effect.",
  "data": [
    {"target": "Calcium and integrin-binding protein 1 (Homo sapiens) (UniProt Q99828)", "sequence (Q99828 whole entry, looked up)": "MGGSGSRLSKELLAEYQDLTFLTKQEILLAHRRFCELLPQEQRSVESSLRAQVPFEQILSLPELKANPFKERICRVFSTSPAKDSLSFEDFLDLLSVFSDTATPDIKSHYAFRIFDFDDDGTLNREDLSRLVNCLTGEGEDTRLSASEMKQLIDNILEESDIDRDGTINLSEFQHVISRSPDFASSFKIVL", "experiment": "Primary qHTS for Identification of Calcium Integrin Binding Protein 1 (CIB1) Competitor (AID 1508620);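 on activity change, negative = inhibition: GST tagged CIB1 binding a fluorescein labelled alphaIIb integrin peptide tracer; top concentration of the series differs between compounds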", "conditions": "CIB1-GST / FITC-alphaIIb peptide fluorescence polarization; series mostly up to 114 µM; activity change, negative = inhibition: at the top concentration", "method_in_brief": "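CIB1-GST (1 uM final) and compound incubated 15 min at room temperature before adding FITC-alphaIIb peptide tracer (100 nM final). Competition for binding read by fluorescence polarization (ex 480, em 540) after another 15 min at room temperature.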", "values": [
      {"compound": "COc1cc(N2CCC(N3CCN(C)CC3)CC2)ccc1Nc1ncc(Cl)c(Nc2ccccc2P(C)(C)=O)n1", "activity change, negative = inhibition": "2.61%"},
      {"compound": "CCOc1cccc(NC(=O)c2ccc(N3CCCC3)c(C(F)(F)F)c2)c1", "activity change, negative = inhibition": "-4.51%"},
      {"compound": "COCCN(C(=O)c1cc(OC)c(OC)c(OC)c1)c1nc(-c2ccccc2)cs1", "activity change, negative = inhibition": "-1.37%"},
      {"compound": "C=C1C(=O)OC2/C=C(\\C)CC/C=C(\\C=O)C(OC)C(OC(=O)C(C)CC)C12", "note": "(centres undefined)", "activity change, negative = inhibition": "-8.53% [at 57.7 µM]"},
      {"compound": "COc1ccc2nc3n[nH]c(C)c3c(NCCOCCO)c2c1", "Potency": "50.1 µM (active)"},
      {"compound": "CCC(C)CNCC(=O)N1CCc2sccc2C1COc1cccc(C)c1", "note": "(centres undefined)", "activity change, negative = inhibition": "1.72%"},
      {"compound": "COc1ccc(C(=O)Nc2c(Cl)cncc2Cl)cc1OC1CCCC1", "activity change, negative = inhibition": "-9.04%"},
      {"compound": "CC1OC(=O)C[C@@H]2C(C(=O)O)=CO[C@@H](O[C@H]3O[C@H](CO)[C@@H](O)[C@H](O)[C@H]3O)[C@H]12", "note": "(some centres undefined)", "activity change, negative = inhibition": "-1.31% [at 57.7 µM]"},
      {"compound": "c1cc(NC2CCNCC2)nc(-c2cnc3ccccn23)c1", "activity change, negative = inhibition": "-10.8%"}
    ]}
  ]
}
